RORg inh = qHTS for inhibitors of ROR gamma transcriptional activity. Potency, µM (series often up to 53.6 µM), for inactives: at the top dose activity change, negative = inhibition, most hits filed as inhibitors. 5.4% of 310,000 active. Drosophila S2 Gal4-RORgamma UAS-luciferase reporter, 20 h. AID 2551, 2010; also: % is scaled to controls: 0 for no effect and ±100 for the full control effect; nearly all actives have a fitted effect of over 60% in size
Target sequence (P51450 whole entry, looked up, the tested form may be a part): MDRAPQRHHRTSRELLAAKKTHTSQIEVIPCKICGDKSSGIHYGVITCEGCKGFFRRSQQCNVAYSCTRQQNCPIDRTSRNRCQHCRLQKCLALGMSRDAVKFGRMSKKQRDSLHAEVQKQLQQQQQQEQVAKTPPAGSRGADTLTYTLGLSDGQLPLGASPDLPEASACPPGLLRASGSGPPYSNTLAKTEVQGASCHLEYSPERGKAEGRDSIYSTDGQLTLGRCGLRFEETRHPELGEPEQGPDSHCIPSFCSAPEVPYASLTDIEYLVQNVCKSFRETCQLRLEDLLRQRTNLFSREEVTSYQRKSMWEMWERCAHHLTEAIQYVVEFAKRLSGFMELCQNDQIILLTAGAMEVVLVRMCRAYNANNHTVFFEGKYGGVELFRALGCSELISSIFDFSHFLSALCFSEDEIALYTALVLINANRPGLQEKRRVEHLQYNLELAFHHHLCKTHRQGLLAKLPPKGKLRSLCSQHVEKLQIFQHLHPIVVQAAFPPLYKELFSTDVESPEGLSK
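A Gal4/UAS one-hybrid system in insect cells: metallothionein-promoter Gal4–ROR gamma fusion plus Photinus luciferase reporter. Copper sulfate 700 uM final, 20 hr ambient incubation, luminescent detection after 10 min with reagent.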
Gal4-VP16 FLuc = VP16 counterscreen qHTS for inhibitors of ROR gamma transcriptional activity; Potency, µM (titrated, usually from 53.6 µM), for inactives: at the top dose activity, negative = inhibition, usual class: inhibitors; Drosophila S2 Gal4-VP16 UAS-luciferase, luminescence, 20 h; 3.5% of 310,000 active;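 also: Gal4-VP16 expression switched on by copper sulfate through the metallothionein promoter; % is scaled to controls: 0 for no effect and ±100 for the full control effect; nearly all actives have a fitted effect of over 50% in size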
ATXN2 expr inh = Primary qHTS for Inhibitors of ATXN expression; AID 1745845, 2022; Potency, µM (top dose mostly 57 µM), for the others: at the highest dose activity change, negative = inhibition, most hits filed as inhibitors; 0.72% of 360,000 active; HEK-293 ATXN2-luciferase reporter, luminescence, 24 h; also: % is scaled to controls: 0 for no effect and ±100 for the full control effect; nearly all actives have a fitted effect of over 55% in size
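qHTS (up to 57 uM final) was run with 24 h compound exposure of reporter cells at 37 °C. Each well was multiplexed: SteadyGlo luminescence measured ATXN2-luciferase expression after a fluorogenic Gly-Phe-AFC viability readout (25 uM final).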
S2 tox = Viability Counterscreen for Primary qHTS for Inhibitors of ATXN expression. 0.49% of 400,000 active. S2 cells (HEK-293 line with an ATXN2-luciferase reporter) viability, CellTiter-Fluor protease fluorescence, 24 h. Potency, µM (titrated, usually from 56.7 µM), usual class: cytotoxic; also: nearly all actives have a fitted effect of over 40% in size
TGFb SMAD3 inh = qHTS for Inhibitors of TGF-b; HepG2 CAGA-GFP TGF-b/SMAD3 reporter, GFP fluorescence, 18 h; TGF-beta stimulated, 500 pg/mL final; Potency, µM (top dose mostly 46.1 µM), for the others: at the top dose activity, negative = inhibition, most hits filed as inhibitors; 1.2% of 410,000 active; AID 588855, 2011; also: % is scaled to controls: 0 for no effect and ±100 for the full control effect; nearly all actives have a fitted effect of over 65% in size
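HEPG2 CAGA-GFP, 1000 cells/well; 2 h settle, 37 C; cpd via pin tool; TGF-b 500 pg/mL final; 18 h, 37 C; GFP imaging ex488/em500-530; %Activity normalised to -TGF-b and +DMSO controls; CRC fit, curve class.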
HepG2 tox = qHTS for Inhibitors of TGF-b: Cytotox Counterscreen; HepG2 CAGA-GFP viability, ATP luminescence, 18 h; Potency, µM (doses to about 46.1 µM), for the others: at the highest dose activity change, negative = cytotoxicity, hits mostly cytotoxic; 0.76% of 410,000 active
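HepG2 CAGA-GFP cells (1000/well, DMEM with 1% FBS) received compound, then TGF-beta at 500 pg/mL final, and were incubated 18 hours at 37 degrees C. Viability was read by CellTiter-Glo luminescence. Media-only wells were set as complete cell-killing and DMSO as no toxicity.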
Numbers without * were called inactive; i = inactive; ? = inconclusive; . = not tested or not shown; [ ] = another dose, or the depositor's remark. Shown are actives, neighbours in structure and some others; about 6.1% of the full set was active somewhere. Calls follow the shape of the dose curve; as a rule, active = well fitted curve in the direction sought with a large enough effect; inconclusive = small, poorly fitted or top-dose-only effect, or another doubt; inactive = no such curve, though single readings can be large; an effect the other way counts as inactive or inconclusive. Potency is read from the fitted curve at half-maximal effect.

SMILES	RORg inh	Gal4-VP16 FLuc	ATXN2 expr inh	S2 tox	TGFb SMAD3 inh	HepG2 tox
COc1ccc(CCNC(=O)C2(c3cccs3)CCOCC2)cc1	.	.	-6%	i	5%	0%
CCC1Sc2ccc(S(=O)(=O)Nc3ccc(OC)c(OC)c3)cc2NC1=O (centres undefined)	?	8.9µM*	-14%	i	-15%	-5%
CC(C)c1ccc(OCC(=O)NNC(=S)NC(=O)C2CC2)cc1	?	?	-38%	i	-17%	-25%
C/C(=N\NC(=O)CCc1ccccc1)c1ccc(Br)cc1	21%	-4%	1%	i	-7%	-7%
O=C(CCCOc1ccccc1)Nc1ccc(Br)cc1	.	.	18%	i	-7%	-20%
CCCCNc1c(-c2ccc(OC)c(SC(C)CC)c2)nc2cc(C)ccn12 (centres undefined)	.	.	25µM*	32µM*	11µM*	11µM*
CNc1ncc(Cc2ccccc2)s1	8.9µM*	-18%	9%	i	16%	-2%
COc1ccc(OC2C=CC(C#Cc3ccc(F)cc3F)OC2CO)cc1 (centres undefined)	28%[10 µM]	-7%[10 µM]	.	.	.	.
COc1ccc(NC(=O)c2cc(C)nc3c2c(C)nn3-c2ccc(C)cc2)cc1OC	.	.	0%	i	-14%	-2%
CCCCc1ccc(S(=O)(=O)NNC(=S)NCc2ccco2)cc1	8.9µM*	?	1%	i	-2%	1%
C#CCOc1c(Br)cc(/C=N\NC(=O)CN2CCOCC2)cc1OCC	12%	35µM*	0%	i	20%	4%
Cc1ccsc1/C=N/NC(=O)c1nnn(-c2nonc2N)c1C(C)C	11µM*	18µM*	.	i	10%	-8%
c1ccc2[nH]c(NC3=NCCC3)nc2c1	2.8µM*	11µM*	3%	i	-9%	2%
CNC(=S)N/N=C(\C)c1ccc(Cl)c(Cl)c1	2.8µM*	7.1µM*	-8%	i	-14%	-1%
CC1=C(C(N)=O)C(c2ccc(F)cc2)n2nc(-c3ccc(N(C)C)cc3)nc2N1 (centres undefined)	.	.	6%	i	6%	4%
CCOc1ccc2nc(NC(=O)c3ccoc3C)sc2c1	?	11µM*	2%	i	-15%	1.8µM*
CCN(CC)S(=O)(=O)c1ccc(C(=O)Nc2nnc(CSC)o2)cc1	1.1µM*	4µM*	6%	i	3%	1%
COc1ccc(-c2cn(-c3ccc(C)cc3)c(S(=O)(=O)CC(=O)Nc3ccc(F)cc3)n2)cc1	.	.	-10%	?	-26%	-37%
COc1ccc(-n2c(N)c(-c3nc4ccccc4n3C)sc2=S)cc1	6.3µM*	-13%	5%	i	?	-6%
O=C(Nc1nccs1)c1ccccc1Br	-15%	-3%	.	i	1%	-3%
NC(Cc1ccc(C(F)(F)F)cc1)c1csc(Nc2ccc(C(=O)NCc3ccco3)cn2)n1 (centres undefined)	.	.	13µM*	22µM*	?	20µM*
CCCCCCC1=Cc2cc(OC)c(OC)cc2C(CC(=O)/C=C/OC)O1 (centres undefined)	4%[10 µM]	4%[10 µM]	.	.	.	.
Cc1ccc(Cl)cc1NC(c1ccc(F)cc1)c1nnc(-c2ccccc2)o1 (centres undefined)	.	.	-11%	i	-29%	-19%
Cc1ccc2c(c1)[nH]c1c(N3CCN(Cc4ccccc4)CC3)ncnc12	?	3.2µM*	8.9µM*	.	11µM*	-70%
CCC1CN(C(=O)N2CCC(C(=O)NCCc3ccc(Cl)cc3)CC2)c2ccccc2O1 (centres undefined)	.	.	.	.	?	1%
SMILES	RORg inh	Gal4-VP16 FLuc	ATXN2 expr inh	S2 tox	TGFb SMAD3 inh	HepG2 tox
CCOc1cc(C)c(C(C)C)cc1S(=O)(=O)NCc1ccccn1	10µM*	11%	-9%	i	9%	-14%
CCc1ccc2oc(C(=O)N(Cc3ccc(N(C)C)cc3)Cc3ccco3)c(C)c2c1	.	.	.	.	.	-10%
CCCN(CCC)C(=O)Cn1c(=O)n(-c2ccc(OC)cc2OC)c(=O)c2c3c(sc21)CCC3	.	.	6%	i	-8%	5%
CNC(=S)NNC(=O)c1ccc(C(C)(C)C)cc1	2.2µM*	?	.	i	-20%	-20%
COc1ccccc1-c1ccc2c(c1)C(C)(Cc1cc(Cl)ccc1C(F)(F)F)C(=O)N2 (centres undefined)	.	.	?	i	18µM*	-102%
O=C(Nc1ccc(Br)cc1)c1ccc(F)c(S(=O)(=O)NCc2cccs2)c1	?	10µM*	-23%	i	?	-12%
Cc1ccc2c(=O)cc(C(=O)Nc3c(C(=O)Nc4cccc(Cl)c4)oc4ccccc34)oc2c1	.	.	4%	i	17%	3%
Cc1ccc(NC(=O)c2cc(S(=O)(=O)N3CCc4ccccc43)ccc2F)cc1Cl	.	.	.	.	13%	1%
O=C(c1ccccc1F)N(Cc1cc2cc3c(cc2nc1N1CCOCC1)CCC3)CC1CCCO1 (centres undefined)	.	.	.	i	.	.
CCOc1cccc(C(=O)c2ccc(O)c(O)c2O)c1	-32%	4%	.	.	.	.
CCOc1ccc(NC(=O)CSc2cc(C)c3ccccc3n2)cc1	.	.	.	.	-4%	-14%
O.O=C([O-])CC([S-])C(=O)[O-].[Au+].[Na+].[Na+] (centres undefined)	.	.	.	i	.	.
Cc1cccc(OCc2n(CC(=O)OC3CC(C)CCC3C(C)C)c3ccccc3[n+]2C)c1 (centres undefined)	?	?	?	.	16µM*	20µM*
CCc1ccc(-c2nc(CSCC(=O)N3CCN(c4ncccn4)CC3)c(C)o2)cc1	16µM*	16µM*	?	i	?	-11%
Cn1cc(O)nc1NC(=O)Nc1cccc(Cl)c1	?	21%	.	.	.	.
CCc1ccc(Cn2c(CNS(=O)(=O)c3ccc([N+](=O)[O-])cc3)nc3cccnc32)cc1	.	.	.	.	?	-39%
Clc1ccccc1COc1ccccc1-c1nnco1	11µM*	?	-3%	i	0%	-34%
CCOc1ccccc1NC(=O)CCNS(=O)(=O)c1ccc2c(c1)CCN2C(=O)C1CC1	.	.	0%	i	-10%	-26%
Cc1cc(-c2cc(F)cc3c2OC(CNC(=O)[C@@H]2CCC(=O)N2)C3)ccc1F (some centres undefined)	.	.	.	i	.	.

Bioassay records deposited in PubChem by National Center for Advancing Translational Sciences (NCATS).
